{"source": "PubChem BioAssay"}
{"experiment": "binders of probe aFST on microarray, primary screen, stem cell growth factor project, biochemical, small-molecule microarray, fluorescence 635/667 (AID 1086);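 also: score merges 667 nm fluorescence with signal-to-noise of each printed compound spot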", "settings": "higher = more signal"}
{"smiles": "O=C1C2C=CC(C(O)c3ccc([N+](=O)[O-])cc3)N(Nc3ccccc3)C2C(=O)N1c1ccccc1", "note": "(centres undefined)", "composite z-score": 0.564}
{"smiles": "CC(=O)NCCCC[C@@H]1NC(=O)[C@H]2C[C@@H](C(=O)NCCCCCC[N+](C)(C)C)[C@@H](c3ccc(O)cc3)N2C1=O", "composite z-score": -0.18}
{"smiles": "CCCC[C@H]1OB(O)C[C@H]2C1=C(COC)C[C@H]1C(=O)C=CC(=O)[C@H]12", "composite z-score": 0.534}
{"smiles": "C[C@@H](OCc1ccccc1)C1NC(=O)[C@@]23C(=O)N[C@@H](Cc4ccccc4)C2[C@H](C)[C@@]2(C)O[C@H]2C3/C=C/C/C=C\\CNC(=O)[C@H](Cc2ccccc2)NC1=O", "note": "(some centres undefined)", "composite z-score": -0.128}
{"smiles": "C=CCC(OC(C)=O)[C@@H]1[C@@H](N(Cc2ccc(-c3cccc(C(F)(F)F)c3)o2)C(=O)c2cccc3ccccc23)c2cc(OCCCO)ccc2N1C(=O)c1ccc2ccccc2c1", "note": "(some centres undefined)", "composite z-score": -0.0637}
{"smiles": "COCCn1c(C(=O)N2CCCC2)cc2c1C[C@H]1CN(C(=O)c3ccccc3)[C@@](Cc3ccccc3)(C(=O)OC)[C@@H]21", "composite z-score": 1.11}
{"smiles": "C=CC[C@@]12N=C(c3ccc(OCCCO)cc3)O[C@@H]1c1ccccc1N(Cc1ccccc1)C2=O", "composite z-score": 2.19}
{"smiles": "C[C@]1(C(=O)NCC(F)(F)F)c2ccccc2C(=O)N(Cc2ccc(OC(F)(F)F)cc2)[C@H]1c1ccc(CO)cc1", "composite z-score": -0.209}
{"smiles": "O=C1N(CCS(=O)(=O)c2ccccc2)c2ccccc2[C@@H]2OC(c3ccc(OCCCO)cc3)=N[C@]12CCS(=O)(=O)c1ccccc1", "composite z-score": 0.855}
{"smiles": "CN(C)CCCC[C@@H]1NC(=O)[C@@H]2C[C@H](C(=O)NCCCCCCNC(=O)CS)[C@H](c3cccc(OCCO)c3)N2C1=O", "composite z-score": 0.123}
{"smiles": "[N-]=[N+]=Nc1ccccc1[C@@H]1OC(c2ccc(OCCCO)cc2)=N[C@]1(Cc1ccccc1)C(N)=O", "composite z-score": 0.277}
{"smiles": "C=CC[C@]1(C(=O)N(C)C)COC(c2ccc(OCCCO)cc2)=N1", "composite z-score": 0.459}
{"smiles": "O=C1O[C@@H](c2ccccc2)[C@@H](c2ccccc2)N2[C@@H](c3ccc(O)cc3)[C@]3(C(=O)Nc4ccc(C#CC5=CCCCC5)cc43)[C@@H](C(=O)N3CCCCCCC3)[C@H]12", "composite z-score": 2.44}
{"smiles": "CCCCC(=C=CC[C@@H](O)c1cccc(OCCO)c1)C[C@@H](O)COCc1ccccc1", "composite z-score": -0.336}
{"smiles": "[N-]=[N+]=NCc1ccccc1C[C@]1(C(=O)O)COC(c2ccc(OCCCO)cc2)=N1", "composite z-score": 0.0273}
{"smiles": "COC(=O)[C@]1(CO)N=C(c2ccc(OCCCO)cc2)O[C@@H]1c1ccccc1CN=[N+]=[N-]", "composite z-score": -0.144}
{"smiles": "COc1ccc(NN2C(C(O)c3cc(C(F)(F)F)cc(C(F)(F)F)c3)C=CC3C(=O)N(C4CCCCC4)C(=O)C32)cc1", "note": "(centres undefined)", "composite z-score": 1.36}
{"smiles": "CN(C)CCCC[C@@H]1NC(=O)[C@H]2C[C@@H](C(=O)NCc3ccc(F)cc3)[C@@H](c3ccc(O)cc3)N2C1=O", "composite z-score": -0.0224}
{"smiles": "CCCC=C(CCC)[C@@H](NC(=O)c1ccccc1)c1ccc(C(=O)OC)cc1", "composite z-score": 1.01}
{"smiles": "C=CCC(OC(C)=O)[C@@H]1[C@@H](N(Cc2cccc3ccccc23)C(=O)c2cccc3ccccc23)c2cc(OCCCO)ccc2N1C(=O)Cc1ccc2ccccc2c1", "note": "(some centres undefined)", "composite z-score": -0.0942}
{"smiles": "C=C(COC)/C(=C/C[C@@H](OC(C)=O)c1ccccc1OCCO)c1cc(C(=O)OC)ccc1OC", "composite z-score": 0.0581}
{"smiles": "CO[C@H]1O[C@H](CO)[C@@H](OC(=O)Nc2ccc(C(F)(F)F)cc2)[C@H](OC(=O)Nc2ccccc2-c2ccccc2)[C@@H]1OC(=O)Nc1ccccc1-c1ccccc1", "composite z-score": 1.32}
{"smiles": "CCOC(=O)C[C@H]1[C@H](OC(=O)c2ccc(-c3ccccc3)cc2)[C@@H](NC(=O)CC(C)C)c2cc(OCCCO)ccc2N1C(=O)Cc1ccc(OC)cc1", "composite z-score": 0.367}
{"smiles": "CCOC(=O)C[C@H]1[C@H](OC(=O)c2cc3ccccc3oc2=O)[C@@H](NC(=O)C2CCCCC2)c2cc(OCCCO)ccc2N1C(=O)Cc1ccc(OC)cc1", "composite z-score": 0.352}
{"smiles": "N#Cc1ccc(C(O)C2C=CC3C(=O)NC(=O)C3N2Nc2ccccn2)cc1", "note": "(centres undefined)", "composite z-score": 0.12}
{"smiles": "O=C1C2C=CC(C(O)c3cccs3)N(Nc3ccccc3)C2C(=O)N1c1ccccc1", "note": "(centres undefined)", "composite z-score": 0.35}
{"smiles": "COC(=O)[C@@]1(Cc2ccc(OC)cc2)[C@H]2c3cc(C(=O)N4CCCC4)n(CCc4ccc(OC)c(Br)c4)c3C[C@H]2CN1C(=O)c1ccccc1", "composite z-score": 0.546}
{"smiles": "CO[C@H]1O[C@H](CO)[C@@H](OC(=O)Nc2ccc(C(F)(F)F)cc2)[C@H](OC(=O)Nc2ccccc2-c2ccccc2)[C@H]1OC(=O)Nc1ccccc1-c1ccccc1", "composite z-score": 0.997}
{"smiles": "CCOC(=O)C1=C(C(=O)OCC)N(S(=O)(=O)CC[Si](C)(C)C)[C@H](c2ccccc2)CC1", "composite z-score": 0.917}
